Assay results from PubChem BioAssay (NCATS).
Records with an inconclusive call do not appear. Active and inactive are the calls of the source. Calls follow the shape of the dose curve; as a rule, active = well fitted inhibition curve with a large enough effect; inconclusive = small, poorly fitted or top-dose-only effect; inactive = flat fitted curve, though single readings scatter.

Assays:
JCK = assay: qHTS profiling for inhibitors of Plasmodium falciparum proliferation (AID 504749);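 also: 0% = DMSO vehicle and full inhibition = artemisinin control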; settings: P. falciparum in erythrocytes, SYBR Green DNA, 72 h; series mostly up to 28.7 µM
Procedure, shortened: (§1)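 Fluorescence of SYBR Green-bound parasite DNA, read at 485/535 nm, served as the growth measure. Infected erythrocytes were cultured with compound 72 h; artemisinin (0.29 uM) and DMSO wells defined the normalization range.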

N140 = assay: as above; settings: P. falciparum in erythrocytes, SYBR Green DNA, 72 h; series mostly up to 28.7 µM
Procedure, shortened: as §1

P93_24 = assay: as above; settings: P. falciparum in erythrocytes, SYBR Green DNA, 72 h; series mostly up to 28.7 µM
Procedure, shortened: as §1

P94_40 = assay: as above; settings: P. falciparum in erythrocytes, SYBR Green DNA, 72 h; series mostly up to 28.7 µM
Procedure, shortened: as §1

PAD = assay: as above; settings: P. falciparum in erythrocytes, SYBR Green DNA, 72 h; series mostly up to 28.7 µM
Procedure, shortened: as §1

PC15 = assay: as above; settings: P. falciparum in erythrocytes, SYBR Green DNA, 72 h; series mostly up to 28.7 µM
Procedure, shortened: as §1

PC26 = assay: as above; settings: P. falciparum in erythrocytes, SYBR Green DNA, 72 h; series mostly up to 28.7 µM
Procedure, shortened: as §1

PC49 = assay: as above; settings: P. falciparum in erythrocytes, SYBR Green DNA, 72 h; series mostly up to 28.7 µM
Procedure, shortened: as §1

SC27B = assay: as above; settings: P. falciparum in erythrocytes, SYBR Green DNA, 72 h; series mostly up to 28.7 µM
Procedure, shortened: as §1

TAB109 = assay: as above; settings: P. falciparum in erythrocytes, SYBR Green DNA, 72 h; series mostly up to 28.7 µM
Procedure, shortened: as §1

TAB113 = assay: as above; settings: P. falciparum in erythrocytes, SYBR Green DNA, 72 h; series mostly up to 28.7 µM
Procedure, shortened: as §1

HaCat = assay: Cytotoxic Profiling of Annotated Libraries Using Quantitative High-Throughput Screening (AID 1296008); settings: Five cell lines viability, CellTiter-Glo ATP luminescence, 48-72 h; max response: stronger effect = lower value; as to max response: % is scaled to controls: 0 for no effect and ±100 for the full control effect
Procedure, shortened: (§2)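 Compounds were pin-transferred onto cells and incubated 48 or 72 hr at 37 degree Celsius, 95% humidity. CellTiter-Glo was added, plates sat 10 min at room temperature, then ATP-coupled luminescence was imaged as the viability read-out.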

NIH3T3 = assay: as above; settings: Five cell lines viability, CellTiter-Glo ATP luminescence, 48-72 h; max response: stronger effect = lower value
Procedure, shortened: as §2

CRL-7250 = normal cell line; assay: qHTS assay to identify novel small-molecules to repurpose for Merkel cell carcinoma treatment (AID 1296009); settings: MCC and control cell lines, CellTiter-Glo viability, 72 h; at 44.8 µM (top of the series) unless noted
Procedure, shortened: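 Luminescence from CellTiter-Glo, read 10 min after addition at room temperature, reported viability following a 72 hr, 37 degree celsius treatment with NPC or MIPE compounds in titration; values normalized to plate controls.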

ICS = assay: qHTS profiling for inhibitors of Plasmodium falciparum proliferation (AID 504749);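 also: 0% = DMSO vehicle and full inhibition = artemisinin control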; settings: P. falciparum in erythrocytes, SYBR Green DNA, 72 h; series mostly up to 28.7 µM
Procedure, shortened: as §1

TAB165 = assay: as above; settings: P. falciparum in erythrocytes, SYBR Green DNA, 72 h; series mostly up to 28.7 µM
Procedure, shortened: as §1

W2 = assay: as above; settings: P. falciparum in erythrocytes, SYBR Green DNA, 72 h; series mostly up to 28.7 µM
Procedure, shortened: as §1

KB-3-1 = assay: Cytotoxic Profiling of Annotated Libraries Using Quantitative High-Throughput Screening (AID 1296008); settings: Five cell lines viability, CellTiter-Glo ATP luminescence, 48-72 h; max response: stronger effect = lower value; as to max response: % is scaled to controls: 0 for no effect and ±100 for the full control effect
Procedure, shortened: as §2
Also: nearly all actives have a fitted effect of over 60% in size.

C[C@]12Cc3nonc3C[C@@H]1CC[C@@H]1[C@@H]2CC[C@@]2(C)[C@H]1CC[C@]2(C)O
inactive: Potency (JCK) | Potency (N140) | Potency (P93_24) | Potency (P94_40) | Potency (PAD) | Potency (PC15) | Potency (PC26) | Potency (PC49) | Potency (SC27B) | Potency (TAB109) | Potency (TAB113) | outcome (HaCat) | max response (NIH3T3) -6.95%

COc1cccc(N(C)C(=S)Oc2ccc3c(c2)CCCC3)n1
inactive: outcome (CRL-7250)

CCC(=O)O[C@H]1CC[C@H]2[C@@H]3CCC4=CC(=O)CC[C@]4(C)[C@H]3CC[C@]12C
inactive: Potency (ICS) | Potency (JCK) | Potency (N140) | Potency (P93_24) | Potency (P94_40) | Potency (PAD) | Potency (PC15) | Potency (PC26) | Potency (PC49) | Potency (SC27B) | Potency (TAB109) | Potency (TAB113) | Potency (TAB165) | Potency (W2) | outcome (HaCat) | max response (KB-3-1) -26.4% | max response (NIH3T3) 0.89%

OCCN1CCN(CCCN2c3ccccc3C=Cc3ccccc32)CC1
inactive: outcome (CRL-7250)

Oc1ccc(O)cc1
inactive: outcome (CRL-7250)

CC(CC(C#N)(c1ccccc1)c1ccccc1)N(C)C (centres undefined)
inactive: max response (HaCat) -5.96% | max response (KB-3-1) -8.06% | max response (NIH3T3) -12.2%

CC1(C)OC(=O)Nc2ccc(Br)cc21
inactive: outcome (CRL-7250)

O=C(O)Cc1ccc2c(c1)C(=O)c1ccccc1CO2
inactive: outcome (CRL-7250)

O=C(CCl)c1ccc(Cl)cc1Cl
inactive: outcome (HaCat) | max response (NIH3T3) -36.1%

CC(C)NCC(O)COc1ccc(COCCOC(C)C)cc1 (centres undefined)
inactive: outcome (CRL-7250)

CC[N+](CC)(CC)CCOC(=O)C(C1CCCC1)C1CCCC1
inactive: outcome (CRL-7250)

Clc1ccc(CSC(Cn2ccnc2)c2ccc(Cl)cc2Cl)cc1 (centres undefined)
inactive: max response (KB-3-1) -15.3%

O=C(CCCN1CCN(c2ccccn2)CC1)c1ccc(F)cc1
inactive: outcome (CRL-7250)
